# Screening results from PubChem BioAssay.
# Shown are actives, neighbours in structure and some others; about 4.1% of the full set was active somewhere.
# ssDAF-12 act: S. stercoralis DAF-12 activation, primary screen. HEK293 ssDAF-12/GRIP1 lit1-tk-luc reporter, luminescence; % of 3 µM dafachronic acid response. activation, % at 6.8 µM. actives 1% (n = 370,000). AID 652126;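 active = activation above the mean over all tested compounds plus 3 SD, cut at about 0.9% in these data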
# DAX1 inh-1: inhibitors of human orphan nuclear receptor DAX1 (NR0B1); P51843; HEK293 Gal4-DAX1 luciferase reporter, luminescence; inhibition, % at 6.75 µM; actives 0.99% (n = 340,000);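 active = inhibition above the mean over all tested compounds plus 3 SD, cut at about 4.2% in these data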;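 note: inhibition shows as a rise in luminescence from relieved DAX1 repression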
# Target sequence (P51843 207-470 limits assumed): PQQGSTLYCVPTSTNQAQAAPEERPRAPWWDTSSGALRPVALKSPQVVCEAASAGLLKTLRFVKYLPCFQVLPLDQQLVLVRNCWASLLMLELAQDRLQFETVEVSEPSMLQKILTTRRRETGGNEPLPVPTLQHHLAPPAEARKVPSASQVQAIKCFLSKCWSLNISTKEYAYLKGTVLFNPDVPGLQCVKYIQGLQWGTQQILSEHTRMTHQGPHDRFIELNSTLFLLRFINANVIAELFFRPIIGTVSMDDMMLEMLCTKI
# hcDAF12 agonist: activates DAF-12 receptor from parasite H. contortus; HEK293 hcDAF-12 lit1-tk-luc reporter, luminescence; 0% DMSO, 100% Δ7-dafachronic acid; activation, % at 6.8 µM; actives 1.4% (n = 370,000); AID 652067;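 active = activation above the mean of all tested compounds plus 3 SD, cut at about 5.5% in these data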
# DAX1 inh-2: blocks DAX1 repression of SF-1 activated StAR promoter; HEK293T StAR-luciferase reporter, SF-1/DAX-1 repression relief; inhibition, % at 6.8 µM; actives 1.1% (n = 370,000);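 active = inhibition above the mean over all tested compounds plus 3 SD, cut at about 3.6% in these data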;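 note: higher inhibition means more luminescence from relief of DAX-1 repression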
# hgDAF12 agonist: hgDAF-12 agonism, primary luciferase screen; actives 1.8% (n = 370,000); HEK293 GAL4-hgDAF12 UAS-luciferase reporter, agonist luminescence; normalized to butyrate control; activation, % at 6.8 µM; AID 687014;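 active = activation above a cutoff set at the mean of all screened compounds plus 3 SD, cut at about 10% in these data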
# hgDAF12 ag: hgDAF-12 agonism, confirmation assay. activation, % at 6.8 µM. AID 743050. HEK293 GAL4-hgDAF12 luciferase reporter, agonist mode; percent of butyrate response. shares compounds with hgDAF12 agonist. actives 80% (n = 3,300);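 active = mean activation over triplicate wells above the hit cutoff derived from the earlier primary screen, cut at about 11% in these data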
# LXRb DAF12 ctr: LXR-beta agonism as DAF-12 counter-screen. shares compounds with hgDAF12 agonist. HEK293 Gal4-LXR luciferase reporter, 24 h. activation, % at 6.8 µM. 3,300 tested, under 10 active;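 active = mean activation of the triplicate above a set limit carried over from the primary screen, none filed active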
# Hits are given with their value; 0 = inactive; - = no result given.
SMILES,ssDAF-12 act,DAX1 inh-1,hcDAF12 agonist,DAX1 inh-2,hgDAF12 agonist,hgDAF12 ag,LXRb DAF12 ctr
O=C(OCc1ccc(Br)cc1)c1cc([N+](=O)[O-])ccc1N1CCOCC1,0,0,0,0,0,-,-
COc1cccc2c1C(=O)O/C2=C/c1ccc2c(c1)OCO2,1.2,0,0,0,16,14,0
CC(=O)CSc1ncnc2c1cnn2-c1ccccc1,0,0,0,0,17,17,0
COc1ccc(OC)c2nc(-c3ccc4c(c3)OCO4)ccc12,0,5.7,6.4,0,15,18,0
O=C(N/N=C/C(Br)=C/c1ccccc1)c1cccs1,0,4.5,0,0,24,15,0
CCN=C1S/C(=C/c2cc(C)n(-c3ccc(Cl)cc3F)c2C)C(=O)N1CC,0,-,0,-,0,-,-
CC1(C)CC(C(=O)NCCC(c2ccccc2)c2ccco2)CCO1 (stereo not given),0,0,0,0,0,-,-
Cc1nc2cc(NCc3ccc(Cl)cc3)ccc2n1C,1.6,4.7,0,0,14,14,0
COC(=O)[C@]12C[C@H](CC(=O)NCc3ccc(C)o3)C(=O)N(Cc3ccco3)C1=C[C@H](COCc1ccccc1)O[C@@H]2C,0,-,0,0,0,-,-
CCOC(=O)c1sc(Nc2nc3c(F)cccc3s2)cc1C,0,0,0,0,16.4,13.0,0
Fc1ccccc1CSc1nnc(-c2ccccc2)o1,0,0,0,0,18,14,0
Cc1ccc(N(C)S(=O)(=O)c2cc(-c3cnc(C4CC4)o3)ccc2C)cc1,0,0,0,0,0,-,-
Cc1ccc(NC(=S)c2nc3ccccc3[nH]2)cc1,1.0,0,6.5,0,14,17,0
CN(C)c1ccc(C(=O)OCC(=O)N2CCCCCC2)cc1,0,0,0,0,0,-,-
Cc1cc2nc(-c3ccc(Cl)cc3)c(CC(C)(C)C)n2c(C)c1Br,0,-,0,0,0,-,-
C/C(=N\NC(N)=S)c1ccc2c(c1)OCCO2,0,0,0,0,0,-,-
CC(C)N1CCCCC(NC(=O)c2ccc(Cl)cc2Cl)C1=O (stereo not given),0,-,0,0,0,-,-
O=C(NC1CCCC1)c1cc(-c2ccc(F)cc2)on1,0,5.8,0,0,23.5,37.4,0
CC(C)(O)c1[nH]c2cc(C(F)(F)F)ccc2c1C(C)(C)O,0,0,0,0,0,-,-
C#CCOCCOCCOCCNc1nc(N2CCN(C(=O)[C@H](CCCCN)n3cc(CN)nn3)CC2)nc(N2CCN(C(=O)[C@H](CC(N)=O)n3cc(C(N)[C@H](C)CC)nn3)CC2)n1 (stereo not given in full),0,0,0,0,0,-,-
COc1ccc(-n2nc3cc(C)c(N)cc3n2)cc1Cl,0,0,0,0,0,-,-
O=C(Nc1nc2c(Br)cccc2s1)c1ccc2c(c1)OCCO2,0,-,0,-,15,0,0
O=C(COC(=O)c1ccccc1Cc1ccccc1)Nc1ccc(SC(F)F)cc1,0,0,0,0,14.5,17.3,0
Cc1ccccc1OCCCN1CCC(C(O)(c2ccccc2)c2ccccc2)CC1,0,-,0,0,0,-,-
Cn1cc(Br)c(C(=O)Nc2c(F)c(F)c(F)c(F)c2F)n1,0,0,0,0,0,-,-
SMILES,ssDAF-12 act,DAX1 inh-1,hcDAF12 agonist,DAX1 inh-2,hgDAF12 agonist,hgDAF12 ag,LXRb DAF12 ctr
NC(=O)C12NC(Cc3ccccc31)c1ccccc12 (stereo not given),0,-,0,0,0,-,-
CC(C)(C)c1ccc(C(=O)Nc2ncn[nH]2)cc1,0,0,0,0,14,13,0
CCS(=O)(=O)N1Cc2ccccc2CC1C(=O)Nc1cccc(OC)c1 (stereo not given),0,0,0,0,13.6,0,0
Cc1cc(C(=O)CN2CCC(C)CC2)c(C)n1-c1ccc(F)cc1,0,0,0,0,14.0,13.4,0
CCCCN(C)C(=O)C1CCN(S(=O)(=O)c2ccc3[nH]c(=O)oc3c2)CC1,0,-,0,0,0,-,-
CC(C)CC(=O)Nc1ccc2oc(-c3cccnc3)nc2c1,0,0,0,0,0,-,-
COC(=O)c1ccc2nc(-c3ccc(Cl)cc3)c(Cc3cccc(Cl)c3)n2c1,0,-,0,0,0,-,-
C=CCN=Cc1sc2ccc(OCC)cc2c1O,0,-,5.6,0,14,0,0
Cc1cccc(/C=C\c2nc3ccccc3c(=O)[nH]2)c1,0,0,0,3.6,15,21,0
CC(C)Cn1c(/C=C/c2ccccc2)nc2ccccc21,0,0,0,0,14,0,0
Cc1ccsc1/C=N/NC(=O)c1ccc2ccccc2c1,0,0,0,0,14,11,0
O=C(NNC(=O)c1cccc(-n2cccc2)c1)c1ccccc1,0,0,0,0,0,-,-
Cc1ccsc1/C=N/NC(=O)c1cccs1,0,0,0,0,15,0,0
Cc1nonc1CN(C)C(=O)c1cc(COc2ccc(F)cc2Cl)on1,0,0,0,0,0,-,-
CCOC(=O)C(C)On1c(-c2ccc(Cl)cc2)nc2ccc([N+](=O)[O-])cc21 (stereo not given),0,0,0,0,14,20,0
COCCCn1c(SCC(=O)NC2CCS(=O)(=O)C2)nnc1-c1ccc(Cl)cc1 (stereo not given),0,0,0,0,0,-,-
CCCCC#CC(CC)NCc1ccc(OC)cc1OC (stereo not given),0,-,0,-,0,-,-
CC(C)n1nnnc1C1c2ccccc2C(=O)N1Cc1ccc(F)cc1 (stereo not given),0,-,0,0,0,-,-
Cc1nc2ccccc2n1CSc1ccccc1,0,0,0,0,0,-,-
C=C[C@]1(C)C=C2C(=O)[C@@]3(O)OC(=O)[C@@]4(CCCC(C)(C)[C@H]34)[C@@]2(O)CC1,0,-,0,0,0,-,-
O=C(N/N=C/c1ccc(N2CCOCC2)cc1)c1cccs1,0,0,0,4.4,19.8,14.0,0
CC(=O)Nc1ccc(N=Cc2c(O)c3ccccc3oc2=O)cc1,0,0,0,0,0,-,-
NC(=O)[C@@H]1CCCN1C(=O)[C@@H](Cc1ccccc1)NC(=O)[C@H]1O[C@@H](n2ccc(N)nc2=O)[C@H](O)[C@@H]1O,0,-,0,0,0,-,-
Cc1cc2c([nH]c3ccccc32)c2c1OC(C)(C)C=C2,1.1,5.0,0,4.2,14,11,0
CC1=C(C(=O)Nc2ccccn2)C(c2ccc(Br)cc2)NC(=S)N1 (stereo not given),0,0,5.7,0,16.6,0,0
COc1cccc2cc(C(=O)NC3CC4CCC3C4)oc12 (stereo not given),0,0,0,0,0,-,-
O=C(Cc1ccc(-c2ccccc2)cc1)N1CCOCC1,0,0,0,0,0,-,-
O=C(N/N=C/c1ccc(OCc2ccccc2)cc1)c1cccs1,0,0,0,0,0,-,-
O=C(CSC(=S)N1CCSCC1)c1ccc(Cl)cc1,0,0,0,0,13,14,0
CCC(C)NS(=O)(=O)c1cc2c3c(c1)CCN3C(=O)CC2 (stereo not given),0,0,0,0,0,-,-
